Unmarked numbers belong to inactive results. For some of these results: Measured potencies and affinities stand elsewhere. Active and inactive are the calls of the source. Unless noted, how the calls were made is not given here.

Assay [1] in a line: antimalarial activity against Dd2 strain (AID 2302;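 active means growth inhibition above 50% at the single 2 µM test dose, taken to imply half-maximal potency below 2 µM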;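 further: 0% = DMSO untreated growth and 100% = chloroquine plus artemisinin killed control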). Conditions: P. falciparum Dd2 in RBCs, LDH growth readout, 72 h; at 2 µM; active compounds read high.
Assay [2] in a line: human hepatoma cell viability loss – ATP luminescence, cytotoxicity control for P. falciparum antimalarial project, primary screen (AID 2303;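 active means inhibition above 50%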;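 further: 0% = DMSO wells and 100% = digitonin-killed cells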). The following applies: HepG2 viability, 24-48 h, at 10 µM, active compounds read high.
For assay [3], the target named is L-lactate dehydrogenase (Plasmodium falciparum (isolate CDC / Honduras)) (UniProt Q27743). Kind of assay: PfLDH activity inhibition – cell lysate, 3D7 strain, counter-screen for P. falciparum growth inhibition project (AID 2304).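 Further: 0% = vehicle and 100% = reference inhibitor.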 The following applies: P. falciparum 3D7 crude extract, LDH APAD/NBT absorbance; at 2 µM; active compounds read high. On the technique in general: The purpose of a counterscreen is to sort out artefacts and off-target activity.
L-lactate dehydrogenase (Plasmodium falciparum (isolate CDC / Honduras)), sequence (Q27743 whole entry, looked up): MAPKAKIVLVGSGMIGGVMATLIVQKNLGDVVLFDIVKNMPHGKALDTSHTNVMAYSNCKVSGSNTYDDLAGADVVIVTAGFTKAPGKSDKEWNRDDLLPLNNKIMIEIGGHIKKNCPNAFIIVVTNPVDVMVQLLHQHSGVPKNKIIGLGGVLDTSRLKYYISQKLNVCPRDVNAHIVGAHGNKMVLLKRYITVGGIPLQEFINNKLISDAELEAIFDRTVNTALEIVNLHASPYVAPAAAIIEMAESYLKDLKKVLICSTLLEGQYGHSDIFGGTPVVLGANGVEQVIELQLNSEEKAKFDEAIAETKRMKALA

The nature of assay [4]: inhibition of 3D7 malaria parasite growth – strain 3D7 (AID 2306).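 Further: 0% = DMSO wells and 100% = chloroquine plus artemisinin control wells.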 The following applies: P. falciparum 3D7 erythrocytic growth, LDH absorbance, 72 h; at 2 µM; active compounds read high.
Assay [5] addresses Calcium-dependent protein kinase 1 (Plasmodium falciparum (isolate 3D7)) (UniProt P62344). Kind of assay: PfCDPK1 kinase inhibitors, biochemical, TCAMS library (AID 1159585; cut-off not given, nearly all actives have IC50 up to about 0.98 µM;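 further: inhibitors leave more ATP so luminescence rises with inhibition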). The following applies: recombinant PfCDPK1, Kinase-Glo ATP depletion luminescence.
Assay [6] deals with Plasmodium falciparum protein kinase 6 (PK6, PF3D7_1337100) (UniProt Q8IDW1). The experiment in a line: PfPK6 kinase inhibitors, biochemical, TCAMS library (AID 1159586). Conditions: recombinant PfPK6, Kinase-Glo ATP depletion luminescence. Background: In Kinase-Glo more light means more ATP remaining.
Plasmodium falciparum protein kinase 6 (PK6, PF3D7_1337100), sequence (Q8IDW1 1-305): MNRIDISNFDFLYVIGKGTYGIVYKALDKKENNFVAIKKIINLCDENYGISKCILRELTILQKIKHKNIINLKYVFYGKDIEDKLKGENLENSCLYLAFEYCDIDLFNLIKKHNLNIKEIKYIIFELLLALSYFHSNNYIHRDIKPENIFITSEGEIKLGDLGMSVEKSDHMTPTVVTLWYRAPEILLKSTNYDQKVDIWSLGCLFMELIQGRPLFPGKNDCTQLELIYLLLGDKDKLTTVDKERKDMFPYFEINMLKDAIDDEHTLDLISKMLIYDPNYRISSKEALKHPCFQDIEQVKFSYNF
The target in assay [7] is Protein kinase 7 (PK7), Plasmodium falciparum 3D7 (PF3D7_0213400) (UniProt Q7YTF7). The experiment in a line: inhibition of Plasmodium PK7 catalytic activity – biochemical, TCAMS antimalarial set, Kinase-Glo luminescence (AID 1159587). The following applies: recombinant PfPK7, Kinase-Glo ATP depletion luminescence.
Protein kinase 7 (PK7), Plasmodium falciparum 3D7 (PF3D7_0213400), sequence (Q7YTF7 1-343): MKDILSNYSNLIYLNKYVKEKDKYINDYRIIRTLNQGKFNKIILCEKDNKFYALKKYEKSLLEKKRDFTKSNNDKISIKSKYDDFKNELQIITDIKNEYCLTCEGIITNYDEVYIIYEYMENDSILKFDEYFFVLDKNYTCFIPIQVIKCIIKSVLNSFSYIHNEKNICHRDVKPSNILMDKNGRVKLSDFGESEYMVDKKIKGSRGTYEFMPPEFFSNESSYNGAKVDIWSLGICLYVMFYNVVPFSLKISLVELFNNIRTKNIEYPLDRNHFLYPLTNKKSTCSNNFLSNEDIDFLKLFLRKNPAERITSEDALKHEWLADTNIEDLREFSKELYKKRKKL
Assay [8] has as its target Calcium-dependent protein kinase 4 (Plasmodium falciparum (isolate 3D7)) (UniProt Q8IBS5). The experiment in a line: PfCDPK4 kinase inhibitors, biochemical, TCAMS library (AID 1159588; cut-off not given, nearly all actives have IC50 up to about 0.91 µM). The following applies: recombinant PfCDPK4, Kinase-Glo ATP depletion luminescence.

Calcium-dependent protein kinase 1 (Plasmodium falciparum (isolate 3D7)), sequence (P62344 whole entry, looked up): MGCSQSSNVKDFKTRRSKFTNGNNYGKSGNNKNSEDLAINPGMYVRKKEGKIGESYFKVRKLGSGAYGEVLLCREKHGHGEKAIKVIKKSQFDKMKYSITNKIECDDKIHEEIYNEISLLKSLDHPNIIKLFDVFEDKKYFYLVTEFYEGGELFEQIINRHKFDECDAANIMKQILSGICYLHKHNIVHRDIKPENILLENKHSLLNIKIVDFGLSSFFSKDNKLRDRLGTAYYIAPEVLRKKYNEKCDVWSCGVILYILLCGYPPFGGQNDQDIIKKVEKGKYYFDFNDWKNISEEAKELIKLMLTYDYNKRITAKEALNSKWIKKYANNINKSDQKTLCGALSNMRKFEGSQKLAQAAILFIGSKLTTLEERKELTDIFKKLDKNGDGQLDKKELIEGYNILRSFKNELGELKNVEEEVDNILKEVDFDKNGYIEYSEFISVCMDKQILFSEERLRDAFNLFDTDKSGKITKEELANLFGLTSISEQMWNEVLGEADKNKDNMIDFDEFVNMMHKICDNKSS
Calcium-dependent protein kinase 4 (Plasmodium falciparum (isolate 3D7)), sequence (Q8IBS5 whole entry, looked up): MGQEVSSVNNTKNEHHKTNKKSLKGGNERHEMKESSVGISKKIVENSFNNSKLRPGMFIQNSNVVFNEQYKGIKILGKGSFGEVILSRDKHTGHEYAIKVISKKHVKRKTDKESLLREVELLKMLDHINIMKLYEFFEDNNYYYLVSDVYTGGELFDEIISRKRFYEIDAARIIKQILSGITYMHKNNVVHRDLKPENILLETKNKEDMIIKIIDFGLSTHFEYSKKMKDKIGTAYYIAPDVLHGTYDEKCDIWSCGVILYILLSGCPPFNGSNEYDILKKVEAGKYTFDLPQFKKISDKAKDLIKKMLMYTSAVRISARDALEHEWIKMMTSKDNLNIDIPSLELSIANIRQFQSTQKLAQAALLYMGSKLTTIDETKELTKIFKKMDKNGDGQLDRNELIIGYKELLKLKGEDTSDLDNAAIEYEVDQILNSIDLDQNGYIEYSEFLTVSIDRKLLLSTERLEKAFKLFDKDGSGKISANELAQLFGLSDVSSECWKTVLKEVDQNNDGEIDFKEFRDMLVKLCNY

In the case of `CC(C)(C)CCN1CCC(CNC(=O)c2cc(-c3cccc(C(F)(F)F)c3)cs2)C1` (stereo not given), the values for the growth inhibition in assay [1] and in assay [4] were 13% and 93% (active), respectively. In addition, the values for the inhibition in assay [2] and in assay [3] were 47% and -1%, respectively. Moreover, the outcome in assay [5], in assay [6], in assay [7] and in assay [8] was inactive.

Take `Cc1cc(N[C@@H](CC(C)C)C(=O)Nc2ccccc2)nc(Nc2ccccc2)n1`: the growth inhibition in assay [1] was 93% (active); in assay [4], 99% (active). Moreover, the inhibition (usually the change of the read-out against control, counted positive when it falls) is -2% in assay [2] and -1% in assay [3]. Further, the result in assay [5], in assay [6], in assay [7] and in assay [8] was inactive.

Turning to `CC1CCC(C(C)C)C(OC(=O)CSc2nnc3c(n2)[nH]c2ccccc23)C1` (stereo not given), the figures for the growth inhibition in assay [1] and in assay [4] were 74% (active) and 88% (active), respectively. Besides, the figures for the inhibition in assay [2] and in assay [3] were -5% and -2%, respectively. Besides, the outcome in assay [5], in assay [6], in assay [7] and in assay [8] was inactive.

Regarding `COc1ccc2nccc([C@@H](O)CN3CCC(NC(=O)c4cc5cccnc5[nH]4)CC3)c2c1`, the growth inhibition in assay [1] is 6%; in assay [4], 94% (active). For the same molecule, the inhibition in assay [2] was -8%; in assay [3] it was 2%. Also, the result in assay [5], in assay [6], in assay [7] and in assay [8] was inactive.

In the case of `CN1CCc2cc(I)c(O)cc2C1Cc1ccccc1Cl` (stereo not given), the growth inhibition in assay [1] is 96% (active); in assay [4], 98% (active). The inhibition was -7% in assay [2] and -2% in assay [3]. For the same molecule, the outcome in assay [5], in assay [6], in assay [7] and in assay [8] was inactive.

With `CN(Cc1cccc(O)c1)C1CCN(c2cc(NC(=O)c3ccc(F)cc3)ccn2)C1` (stereo not given), the figures for the growth inhibition in assay [1] and in assay [4] were 6% and 91% (active), respectively. Besides, the inhibition in assay [2] and in assay [3] was 5% in each case. Further, the outcome in assay [5], in assay [6], in assay [7] and in assay [8] was inactive.

On to `CC1CC(C)CN(CC(O)CNC(=O)Nc2ccc(Br)cc2)C1` (stereo not given), for which the growth inhibition in assay [1] is 44%; in assay [4], 94% (active). Besides, the inhibition is 13% in assay [2] and 5% in assay [3]. Besides, the result in assay [5], in assay [6], in assay [7] and in assay [8] was inactive.

For the molecule `O=C(NC1CCN(c2ccnc3cc(Cl)ccc23)C1)c1cccc(F)c1` (stereo not given), the growth inhibition in assay [1] was 98% (active); in assay [4], 95% (active). The inhibition in assay [2] is 30%; in assay [3] it was 1%. The result in assay [5], in assay [6], in assay [7] and in assay [8] was inactive.

Turning to `CC1(C)CNCc2cc(NC(=O)/C=C/c3ccc(Cl)cc3)ccc21`, the growth inhibition in assay [1] was 26%; in assay [4] it was 82% (active). The inhibition in assay [2] was 23%; in assay [3], -9%. For the same molecule, the outcome in assay [5], in assay [6], in assay [7] and in assay [8] was inactive.

With `O=C(Nc1cccc(CN2CCCN(CC3CCCCC3)CC2)c1)c1cc2ccccc2s1`, the growth inhibition in assay [1] is 15%; in assay [4], 96% (active). Further, the inhibition was 29% in assay [2] and 0% in assay [3]. For the same molecule, the outcome in assay [5], in assay [6], in assay [7] and in assay [8] was inactive.

Regarding `CN(C)CCOc1cc(NC(=O)Nc2ccc(-c3ccncc3)c3ccccc23)ccc1I`, the growth inhibition in assay [1] was 46%; in assay [4], 97% (active). Further, the inhibition is 35% in assay [2] and -3% in assay [3]. Besides, the outcome in assay [5], in assay [6], in assay [7] and in assay [8] was inactive.

Turning to `NC(=O)c1cccc(Nc2nccc(Nc3ccc(Oc4c(Cl)cccc4Cl)c(Cl)c3)n2)c1`, the growth inhibition in assay [1] was 17%; in assay [4], 93% (active). Moreover, the inhibition in assay [2] was 2%; in assay [3], 5%. Besides, the result in assay [5], in assay [6], in assay [7] and in assay [8] was inactive.

Take `COc1ccc(-c2ccc(NC(=O)c3cccc(C#N)c3)cc2)cc1CN1CCC(O)CC1`: the growth inhibition in assay [1] is 84% (active); in assay [4], 101% (active). In addition, the figures for the inhibition in assay [2] and in assay [3] were 21% and 7%, respectively. The outcome in assay [5], in assay [6], in assay [7] and in assay [8] was inactive.

Turning to `CCNS(=O)(=O)c1ccc(Oc2ccc([N+](=O)[O-])cc2)cc1`, the growth inhibition in assay [1] was 85% (active); in assay [4], 94% (active). In addition, the inhibition in assay [2] and in assay [3] was 1% in each case. Besides, the result in assay [5], in assay [6], in assay [7] and in assay [8] was inactive.

Regarding `CS(=O)(=O)c1cccc(-c2ccc3oc(C(N)=O)c(NC(=O)c4cccs4)c3c2)c1`, the values for the growth inhibition in assay [1] and in assay [4] were 77% (active) and 86% (active), respectively. In addition, the inhibition was 11% in assay [2] and -8% in assay [3]. Moreover, the outcome in assay [5], in assay [6], in assay [7] and in assay [8] was inactive.

For the molecule `CC1(C)C[C@@H]2C[C@@](C)(CN2C(=O)c2cc(C(C)(C)C)nn2Cc2ccccc2)C1`, the growth inhibition was 77% (active) in assay [1] and 86% (active) in assay [4]. The inhibition is -3% in assay [2] and 0% in assay [3]. Also, the result in assay [5], in assay [6], in assay [7] and in assay [8] was inactive.

On to `Cc1ccc(Nc2nnc(SCC(=O)Nc3ccc(CN4CCCC4)cc3)s2)cc1`, for which the values for the growth inhibition in assay [1] and in assay [4] were -2% and 91% (active), respectively. Besides, the figures for the inhibition in assay [2] and in assay [3] were 4% and -2%, respectively. Besides, the result in assay [5], in assay [6], in assay [7] and in assay [8] was inactive.

With `C=CCOC(=O)N1CCC(CNCc2cccc(-c3ccc(-c4nc5ccc(C(F)(F)F)cc5[nH]4)cc3)c2)C1` (stereo not given), the values for the growth inhibition in assay [1] and in assay [4] were 96% (active) and 102% (active), respectively. The inhibition is 28% in assay [2] and -3% in assay [3]. The result in assay [5], in assay [6], in assay [7] and in assay [8] was inactive.

As to `COc1ccc(CNC2CCN(C)CC2)cc1-c1ccc(S(=O)(=O)NCCc2ccccn2)c(C)c1`, the growth inhibition in assay [1] is 91% (active); in assay [4], 96% (active). Further, the inhibition is 7% in assay [2] and -2% in assay [3]. The outcome in assay [5], in assay [6], in assay [7] and in assay [8] was inactive.

Regarding `COc1cccc(-c2cc(-c3ccc(NC(=O)c4ccccc4)cc3)c3c(N)ncnc3n2)c1`, the figures for the growth inhibition in assay [1] and in assay [4] were 98% (active) and 99% (active), respectively. The values for the inhibition in assay [2] and in assay [3] were -4% and 0%, respectively. In addition, the outcome in assay [5], in assay [6], in assay [7] and in assay [8] was inactive.
